{"source": "PubChem BioAssay AID651707", "about": "(NMMLSC, 2012)", "note": "About 170 (7.4%) of roughly 2,300 compounds were called active.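 Rule for the calls: active = over 5% cells positive for green fluorescent reporter, or over 2% positive for both it and APC stain; inactive = the rest, inconclusive results apart.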 The list is a sample of the results."}
{"assay": "intrinsic compound fluorescence in ER-HoxA9 progenitors, confirmation, artefact control for AML myeloid differentiation project, cell-based, flow cytometry, GFP/APC, Cherry Pick01 (AID 651707);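 for double positive: share of cells both GFP positive and bound by Mac1 APC antibody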;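 for fluorescence response: range taken on the double positive population between DMSO and positive control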", "details": "no estrogen, GFP autofluorescence flow cytometry, stronger effect = higher value; double positive: measured here: double positive GFP/APC population; fluorescence response: vehicle wells 0%, positive control 100%", "units": {"double positive": "%"}}
{"compound": "Cn1c(CNC(=O)c2ccccc2F)nnc1SCc1ccc(F)cc1", "fluorescence response": "0% (inactive)"}
{"compound": "CC(=O)Nc1ccc(S(=O)(=O)Nc2ccc(N3CCOCC3)c(F)c2)cc1", "double positive": 0.2, "fluorescence response": "0.8% (inactive)"}
{"compound": "O=C(Nc1cccc2ncccc12)c1ccc(-c2ccc(Cl)cc2Cl)o1", "fluorescence response": "0.6% (inactive)"}
{"compound": "CN1CCC(CN)(N2CCN(c3ccccc3)CC2)CC1", "fluorescence response": "0.6% (inactive)"}
{"compound": "COc1cc(/C=C(\\C#N)c2nc3ccccc3[nH]2)ccc1O", "fluorescence response": "36.7% (active)"}
{"compound": "COc1ccc(C(C(=O)NCc2ccccc2)n2c(=O)c(-c3ccccc3)nc3ccccc32)cc1", "note": "(stereo not drawn)", "fluorescence response": "0.7% (inactive)"}
{"compound": "Cc1cc(C)n(C(=O)c2ccc(C)c(S(=O)(=O)N3CCOCC3)c2)n1", "fluorescence response": "2.3% (inactive)"}
{"compound": "O=S(=O)(NCc1cccnc1)c1ccc(Cl)nc1", "fluorescence response": "0.4% (inactive)"}
{"compound": "Cc1cccc(OCC(O)CN2CCN(CCN3C(=O)c4cccc5cccc(c45)C3=O)CC2)c1C", "note": "(stereo not drawn)", "fluorescence response": "0% (inactive)"}
{"compound": "O=C(NC(=O)c1ccccc1)Nc1ccccc1O", "fluorescence response": "1.3% (inactive)"}
{"compound": "CCCCSc1nc2c(c(=O)n1CC)SC(C)C2", "note": "(stereo not drawn)", "fluorescence response": "0% (inactive)"}
{"compound": "CC(=O)N1c2ccc(S(=O)(=O)N3CCCC(C(=O)Nc4cccc(F)c4)C3)cc2CC1C", "note": "(stereo not drawn)", "fluorescence response": "0% (inactive)"}
{"compound": "Fc1cccc(Cl)c1CSc1ccc(-c2ccco2)nn1", "double positive": 0.2, "fluorescence response": "0.5% (inactive)"}
{"compound": "COc1cccc(NC(=O)[C@H](Cc2c[nH]c3ccccc23)NC(=O)[C@@H]2Cc3ccccc3CN2)c1", "fluorescence response": "0.6% (inactive)"}
{"compound": "COc1cc(/C=C2/SC(=S)N(Cc3ccccc3)C2=O)cc(OC)c1O", "fluorescence response": "97.2% (active)"}
{"compound": "COc1ccc(N(CC(=O)NC2CCCCCCC2)S(=O)(=O)c2c(C)nn(C)c2C)cc1", "fluorescence response": "0% (inactive)"}
{"compound": "CCc1noc(C)c1C(=O)Nc1nc(-c2ccccc2)cs1", "fluorescence response": "1% (inactive)"}
{"compound": "CCN(CC)CC(=O)c1c[nH]c2ccc(OC)cc12", "fluorescence response": "0.3% (inactive)"}
{"compound": "O[C@H]1C[C@H](c2ccc(Cl)cc2)N(Cc2cccs2)C[C@@H]1n1cc(C2CC2)nn1", "fluorescence response": "0.5% (inactive)"}
{"compound": "CCOC(=O)C(C(=O)OCC)C(C#N)c1ccccc1", "note": "(stereo not drawn)", "fluorescence response": "0% (inactive)"}
{"compound": "CC(C)(C)OC(=O)CNC(=O)c1[nH]cnc1C(=O)N[C@@H](Cc1ccccc1)C(=O)OCc1ccccc1", "fluorescence response": "0% (inactive)"}
{"compound": "C=CCNc1nnc(SCC(=O)N2CCCCC2)c2ccccc12", "fluorescence response": "0.3% (inactive)"}
{"compound": "CC(=O)Nc1ccc(S(=O)(=O)Nc2ccc(N3CCCCC3)cc2)cc1", "double positive": 10.5, "fluorescence response": "10.5% (active)"}
{"compound": "CC1=C(C(N)=O)C(c2ccc3c(c2)OCO3)n2nc(-c3cccc(C)c3)nc2N1", "note": "(stereo not drawn)", "fluorescence response": "0% (inactive)"}
{"compound": "COC(=O)CN(c1cccc(C(C)=O)c1)S(C)(=O)=O", "fluorescence response": "0% (inactive)"}
{"compound": "CCN(CC)C(=O)CSC(Nc1cccc(F)c1)=C(C#N)C#N", "fluorescence response": "7.7% (active)"}
{"compound": "CCOC(=O)CC(=O)CSc1nc(-c2ccccc2)cc(-c2ccc(Cl)cc2)c1C#N", "fluorescence response": "0% (inactive)"}
{"compound": "CNc1nc(=O)n(C2CCCO2)cc1C", "note": "(stereo not drawn)", "fluorescence response": "0% (inactive)"}
{"compound": "Cc1ccc2c(c1)C1C[N+](C)(CC(=O)c3ccccc3)CCC1N2C(=O)c1ccccc1Cl", "note": "(stereo not drawn)", "fluorescence response": "0% (inactive)"}
{"compound": "CC(C)OC(=O)CN1C(=O)C(=O)c2ccccc21", "fluorescence response": "0.5% (inactive)"}
{"compound": "O=C(NCC1CCCCC1)NCC1CCCCC1", "fluorescence response": "0.2% (inactive)"}
{"compound": "CSc1nnc(-c2ccncc2)n1CCCN1CCCC1=O", "fluorescence response": "0% (inactive)"}
{"compound": "CCOc1ccc(NC(=O)CSc2nc3c(c(=O)n2-c2ccccc2OC)SCC3)cc1", "fluorescence response": "0.5% (inactive)"}
{"compound": "Cc1nc(C)c(-c2nnc(-c3cccc(S(=O)(=O)N(C)C)c3)o2)cc1C(=O)NN", "fluorescence response": "0.7% (inactive)"}
{"compound": "Cc1cc(NC(=O)CSc2nc(C(C)C)nc3sc4c(c23)CCC(C)C4)no1", "note": "(stereo not drawn)", "fluorescence response": "1.4% (inactive)"}
{"compound": "O=C(CN1C(=O)NC(Cc2c[nH]c3ccccc23)C1=O)Nc1ccccc1C(F)(F)F", "note": "(stereo not drawn)", "fluorescence response": "0% (inactive)"}
{"compound": "CCOc1ccc(C(=O)Nc2ccc(S(=O)(=O)NCC3CCCO3)cc2)cc1OCC", "note": "(stereo not drawn)", "fluorescence response": "0.3% (inactive)"}
{"compound": "COc1cccc(NC(=S)NCc2ccccn2)c1", "fluorescence response": "0.3% (inactive)"}
{"compound": "O=C(CN1CCN(C2CCCCC2)CC1)Nc1ccccc1N1CCCCC1", "fluorescence response": "0% (inactive)"}
{"compound": "Cc1ccc2c(c1)c1ncn(Cc3ccc(F)cc3)c(=O)c1n2C", "fluorescence response": "0% (inactive)"}
{"compound": "CCCC(=O)Nc1c(O)c2ccccc2[nH]c1=O", "fluorescence response": "0% (inactive)"}
{"compound": "Cc1cccc(C)c1NC(=O)CCS(=O)(=O)c1cccc2nsnc12", "fluorescence response": "0% (inactive)"}
{"compound": "CCOC(=O)c1c(-c2cccc(C)c2)csc1NC(=O)c1c(-c2ccccc2)noc1C", "fluorescence response": "0% (inactive)"}
{"compound": "CN(C(=O)CSc1nnc(C2CC2)n1C)C1CCCc2ccccc21", "note": "(stereo not drawn)", "fluorescence response": "0% (inactive)"}
{"compound": "CC(C)C(=O)N1CCN(c2nc(-c3ccccc3)c3c(c2C#N)CC(C)(C)OC3)CC1", "fluorescence response": "0% (inactive)"}
{"compound": "CC1(C)CC(=O)C2=C(C1)Nc1cc(C(=O)c3ccccc3)ccc1NC2c1ccccn1", "note": "(stereo not drawn)", "fluorescence response": "0.4% (inactive)"}
{"compound": "O=C(CCCN1C(=O)CCC1=O)Nc1ccc(Cl)c(C(F)(F)F)c1", "fluorescence response": "0% (inactive)"}
{"compound": "C/C(=C\\c1ccccc1)C1NC(=O)c2c(sc3c2CCCC3)N1", "note": "(stereo not drawn)", "fluorescence response": "0% (inactive)"}
{"compound": "CCOC(=O)c1c(-c2ccc(C)cc2)csc1/N=C(\\C)C1=C(O)c2ccccc2C1=O", "fluorescence response": "0% (inactive)"}
{"compound": "Cc1c(C(=O)OCC(=O)N(CCC#N)c2ccccc2)oc2c1ccc1ccccc12", "fluorescence response": "0% (inactive)"}
{"compound": "Cc1ccc(-n2nc3cc(C)c(NC(=O)c4cccnc4)cc3n2)cc1", "fluorescence response": "4.7% (inactive)"}
{"compound": "Cc1ccc(C)c(S(=O)(=O)N2CCN(c3ncnc4sccc34)CC2)c1", "fluorescence response": "0% (inactive)"}
{"compound": "O=C1c2ccccc2C(=O)N1Cc1cc(-c2ccccc2Cl)no1", "fluorescence response": "0% (inactive)"}
{"compound": "COc1ccccc1NC(=O)c1cc(Cl)nnc1Cl", "fluorescence response": "0.6% (inactive)"}
{"compound": "Cc1nn(-c2cc(Cl)ccc2N)c(=O)c2ccccc12", "fluorescence response": "0% (inactive)"}
{"compound": "COc1ccc(-c2ccc(OC(=O)NC3CCS(=O)(=O)C3)cc2)cc1", "note": "(stereo not drawn)", "double positive": 0.4, "fluorescence response": "0.7% (inactive)"}
{"compound": "CCOC(=O)C1=C(CN2CCc3ccccc32)NC(=O)NC1c1cccc([N+](=O)[O-])c1", "note": "(stereo not drawn)", "fluorescence response": "0% (inactive)"}
{"compound": "Cc1ccc(OS(=O)Nc2cccc3nccnc23)cc1", "note": "(stereo not drawn)", "fluorescence response": "0% (inactive)"}
{"compound": "N#C/C(=C/c1ccc(N2CCCCC2)o1)C(=O)NCCc1c[nH]c2ccccc12", "fluorescence response": "64.7% (active)"}
